Hits are enriched below; roughly 7.9% of the tested compounds scored in any of these assays.
Marburg entry inh – Marburg virus entry inhibition; Marburg virus pseudotyped entry inhibition, cell reporter; Potency, µM (titrated, usually from 37.8 µM), for inactives: top-dose activity change, negative = inhibition, hits mostly inhibitors; 300,000 tested, 1.8% active; AID 540276; calls by dose curve; tested in HEK293 cells; further: potency means the concentration at half of the fitted maximal effect
Lassa entry inh – inhibitors of Lassa virus binding or cell entry. Lassa virus pseudotype entry inhibition, cell reporter. AID 540256. Potency, µM (top dose mostly 37.9 µM), without a hit: at the top dose activity change, negative = inhibition, most hits filed as inhibitors. 300,000 tested, 1.2% active; calls by dose curve; tested in HEK293 cells; further: potency means the concentration at half of the fitted maximal effect; nearly all actives have a fitted effect of over 50% in size
HCMV antiviral – human cytomegalovirus inhibition; HFF cells, HCMV-luciferase reporter, 72 h; stronger effect = lower value; activity change, negative = inhibition, % at 57.5 µM; 410,000 tested, 4.5% active; AID 1259415; in the data active means activity change below about -60%; inconclusive means no clear call, values can overlap the other calls; inactive means above about -39%
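Two-dose cell screen: HFF monolayers treated with compounds and infected with luciferase-expressing HCMV at 1 PFU/cell, 72 h at 37C, then lysed for luciferase measurement.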
FMDV inh – antivirals against foot and mouth disease virus; Potency, µM (highest dose often 57.9 µM), without a hit: top-dose activity change, negative = inhibition, actives largely listed as inhibitors; AID 1159524; FMDV antiviral cell-based qHTS; 410,000 tested, 1.2% active; calls by dose curve; tested in HEK293T cells; further: read-out not given here; potency means the concentration at half of the fitted maximal effect; nearly all actives have a fitted effect of over 45% in size
HCV inhibitor – HCV inhibition; Huh7.5.1 HCVcc-Cre infection, luciferase reporter, 44 h; Potency, µM (titrated, usually from 41.8 µM), without a hit: at the highest dose activity change, negative = inhibition, usual class: inhibitors; 340,000 tested, 3.4% active; active means well fitted inhibition curve with a large enough effect; inconclusive means small, poorly fitted or top-dose-only effect, or another doubt; inactive means no such curve, though single readings can be large or run the other way; further: potency means the concentration at half of the fitted maximal effect
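After 44 h co-culture of compound, cells and HCVcc-Cre (~0.5 moi), substrate is added for 15 min at room temperature and luciferase measured over 15 sec. Cells were seeded at 1,000/well and pre-cultured 4 h.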
An asterisk follows results filed as active; u = inconclusive; x = no result given; [ ] = remark or other dose. On the % scale 0 is the no-effect control and ±100 the full control effect.

SMILES | Marburg entry inh | Lassa entry inh | HCMV antiviral | FMDV inh | HCV inhibitor
CCc1ccc(NC(=O)Cn2cnc3nc4c(cc3c2=O)CCCC4)cc1 | x | u | 14 | -5% | x
O=C1CN(C(=O)COC(=O)c2ccccc2O)c2ccccc2N1 | 6% | -15% | -39 | 5% | 3%
Cc1nn(-c2ccccc2)c(C)c1NC(=O)COC(=O)c1cc([N+](=O)[O-])ccc1NCCO | u | u | -21 | -26% | 22µM*
COc1ccc(CC(=O)NCc2ccc3c(c2)CCN3C(=O)c2ccc(Cl)cc2)cc1OC | x | 11µM* | -67* | u | x
CCCN(CC(=O)Nc1ccccc1C)C(=O)C1CCN(S(=O)(=O)c2ccc(C)c(C)c2)CC1 | x | x | -61* | -16% | x
COc1ccc2[nH]c(=O)cc(C(=O)O)c2c1 | 4%[14.2 µM] | 26% | 21 | -1% | -3%
O=C(NCc1ccco1)c1cnn2c1N[C@@H](c1ccccc1)C[C@@H]2C(F)(F)F | 0% | x | x | x | x
CS(=O)(=O)N(CC(O)CON=C1c2ccccc2-c2ccccc21)c1ccc(F)cc1 (stereo unspecified) | u | 4% | -20 | x | u
Cc1c(C(=O)NCc2ccccc2C(F)(F)F)sc(=O)n1Cc1ccc2ccccc2c1 | x | x | -71* | -5% | x
COc1ccc(/C=N/Nc2ncnc3sc(C)c(C)c23)cc1 | 16% | 9% | -12 | 5% | -19%
Cn1c2ccccc2c2cc(/C=N/NC(=O)c3ccc(N)cc3)ccc21 | u | u | 1 | -20% | 11µM*
COC(=O)NC(=C(Cl)Cl)S(=O)(=O)c1ccccc1 | u | 13µM* | -31 | 28µM* | 11µM*
O=C(NCCOc1ccc(F)cc1)c1ccccc1SCc1ccccc1 | 11µM* | u | -62* | -20% | u
CCC(=O)c1ccc(OCc2ccc(C(=O)OC)cc2)cc1 | 10µM* | u | 70 | u | 6%
Cc1nn2c(=O)cc(COC(=O)c3ccco3)nc2s1 | x | -2%[46.1 µM] | -2 | 7% | x
O=c1ccnc(Nc2ccc([N+](=O)[O-])cc2)[nH]1 | u | -13%[46.1 µM] | -71* | -7% | -20%
Cc1cccn2c(=O)c(/C=C(\C#N)c3nc4ccccc4s3)c(Oc3ccc(Br)cc3)nc12 | 10%[46.1 µM] | 19%[46.1 µM] | -3 | -10% | x
CC(=O)c1ccccc1OCCCOc1cccc2cccnc12 | x | x | -83* | -18% | u
CCc1cc(C(=O)NCc2c(C)ncc3c2CCN(C(=O)C2=CCCC2)C3)no1 | x | x | x | -7% | x
Cc1ccc(NCc2cccn2-c2nnc(N3CCC(C(=O)NCc4ccc(F)cc4)CC3)s2)cc1 | u | x | -78* | -22% | x
O=C(Nc1ccncc1)C1CCN(S(=O)(=O)c2ccc(Cl)cc2)CC1 | -28%[46.1 µM] | 2% | -34 | -24% | u
CN(C)CCCN(C(=O)C1=COCCO1)c1nc2ccc(Br)cc2s1 | u | -20%[46.1 µM] | 6 | -5% | 13µM*
COc1cccc2cc(C(=O)NCc3ccco3)c(=Nc3ccc(C(=O)O)cc3)oc12 | 8% | 4% | -78* | x | 13%
COc1ccc(OC)c(Nc2cc(C)nc3ccc(C)cc23)c1 | u | u | -13 | u | 22µM*
O=C(CCn1cnc2onc(-c3ccc(F)cc3)c2c1=O)N1CCN(c2ccccc2F)CC1 | x | 9%[46.1 µM] | -1 | -6% | x
SMILES | Marburg entry inh | Lassa entry inh | HCMV antiviral | FMDV inh | HCV inhibitor
Cc1ccc(S(=O)(=O)N(C)C)cc1NC(=O)c1cc(C(C)(C)C)nn1Cc1ccccc1 | x | x | -25 | u | 5.6µM*
O=C(NC(=O)c1csnn1)Nc1ccccc1Cl | x | x | -83* | 22% | 8%
N#CCC(=O)Nc1sc2c(c1C(N)=O)CCCC2 | x | x | -62* | -6% | -4%
O=C(NCC1CCCCN1)c1cc(OCC(F)(F)F)ccc1OCC(F)(F)F (stereo unspecified) | u | u | 0 | 0% | 10µM*
Cc1ccc(OCCCCNC(C)c2ccccc2)c(C)c1 (stereo unspecified) | 11µM* | u | 12 | -29% | 10µM*
Cn1c(-c2cccnc2)cc2cnc(Nc3ccc(OC(F)(F)F)cc3)cc21 | x | x | -60* | x | x
COc1ccc(S(=O)(=O)N2CCN(C(=O)CCCN3C(=O)NC4(CCCC4)C3=O)CC2)cc1 | 0% | 15% | -31 | -27% | -11%
Cc1cc(O)c(C(=O)/C=C/c2cccc([N+](=O)[O-])c2)c(=O)o1 | u | 12%[46.1 µM] | -19 | 18µM* | -8%
Cc1cccc(N2CCN(c3ncnc4c3nc3n4CCCCC3)CC2)c1C | x | -16%[46.1 µM] | -28 | -14% | x
Cc1cc(NC(=O)CSc2nccn2-c2cccc(C)c2C)no1 | u | u | -8 | 0% | 11µM*
COc1ccc(-c2csc(C(O)c3ccc(OC)cc3)n2)cc1 (stereo unspecified) | x | x | -72* | -25% | x
O=C(C[C@@H]1C=C[C@@H](NC(=O)C2CC2)[C@@H](CO)O1)NCc1ccccc1Cl | x | x | -62* | -8% | x
COc1ccc(N2CCN(C(=O)CCn3nc(C)c(S(=O)(=O)N4CCCC4)c3C)CC2)cc1 | x | -16%[46.1 µM] | u | u | x
CC(C)CCn1c(=O)c2ccccc2n2c(CN3CCCC3)nnc12 | 17%[46.1 µM] | 3%[46.1 µM] | -20 | -2% | -2%
COCCn1c(=N)c(C(=O)NCc2ccco2)cc2c(=O)n3ccccc3nc21 | u | -17% | 12 | -13% | -29%
O=C(COC(=O)c1cccc([N+](=O)[O-])c1)c1ccc2c(c1)OCO2 | x | x | x | x | 0%
O=C(CSc1nc2ccccc2c(=O)n1-c1ccc(F)cc1)Nc1ccc(C(=O)O)cc1 | 0% | 11% | 36 | 5% | 2%
COc1cccc(CNCc2ccccn2)c1OC | -1% | -1% | -61* | x | -7%
COc1cc(SC)ccc1C(=O)NCCOc1ccc(F)cc1 | -6% | u | 55 | 14% | -11%
COc1ccc(NC(=O)COc2cc(O)c3c(c2)OC(C)(C)CC3=O)cc1 | x | x | -16 | 0% | 2.8µM*
O=[N+]([O-])c1ccc(Sc2cccc[n+]2[O-])c2nonc12 | u | u | -106* | 6.3µM* | 10µM*
COc1ccc(CNC(=O)c2cccc3c(-c4cnn(C)c4)coc23)cc1OC | x | x | u | 16µM* | x
COc1ccc(-c2oc3ccccc3c(=O)c2OC(=O)c2ccc(C)cc2)cc1 | -18% | 5% | -75* | 16% | 10%
COc1ccc(O)c(/C=N/Nc2nc(Nc3ccccc3)nc(-n3nc(C)cc3C)n2)c1 | u | 13µM* | -77* | -19% | u
COc1ccccc1-n1c(/C=C/c2c(C)n(C)c3ccccc23)nc2ccccc2c1=O | x | u | -85* | u | x
O=C(c1ccc(COc2ccccc2Cl)o1)N1CCN(c2ccccc2)CC1 | x | x | 29 | -16% | u
CCOC(=O)/C(=C\c1cccnc1)C(=O)c1cc(C(C)=O)c(Nc2ccccc2)s1 | u | u | x | 4µM* | u
Cc1cc(C)c(S(=O)(=O)N2CCCCC2)cc1N(C)S(=O)(=O)c1ccc(Cl)cc1 | u | u | u | -14% | 32µM*

Compound activity (PubChem BioAssay)
